Results from PubChem BioAssay (NCI).
This is part of a sample that, as a whole, favours compounds with a hit. Of some 83,000 tested, about 20% had one in any assay.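 Step 1: grow cells in 96-well plates. Step 2: add test compound at a single concentration. Step 3: incubate 48 h. Step 4: record percent growth.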 Calls of active or inactive are those of the source. The calls were made as follows: active = growth percent below 10; inactive = the rest.

What was measured:
Test in all cases: NCI-60 one-dose screen, 48 h (100 = growth as untreated, 0 = no growth, -100 = all killed)
Conditions in all cases: 10 µM unless noted
NCI-H23 lung = system: NCI-H23 lung
NCI-H226 lung = system: NCI-H226 lung
NCI-H322M lung = system: NCI-H322M lung
HOP-62 NSCLC = system: HOP-62 NSCLC
NCI-H460 lung = system: NCI-H460 lung
HOP-92 NSCLC = system: HOP-92 NSCLC
NCI-H522 lung = system: NCI-H522 lung
786-0 renal = system: 786-0 renal
COLO 205 colon = system: COLO 205 colon
A549/ATCC NSCLC = system: A549/ATCC NSCLC

Measured: growth

Clc1ccc(-n2ncc3c(NCCCN4CCOCC4)ncnc32)cc1
inactive: NCI-H23 lung 87.6% | NCI-H226 lung 91.8% | NCI-H322M lung 89.8% | HOP-62 NSCLC 87.7% | NCI-H460 lung 102% | HOP-92 NSCLC 71.3% | NCI-H522 lung 94.7% | 786-0 renal 107% | COLO 205 colon 87.4%

C[C@@]1(CO)[C@H](O)CC[C@@]2(C)[C@H]1CC[C@H]1C[C@@H]3C[C@@]12CC[C@@]3(O)COC(=O)CN
inactive: NCI-H23 lung 21.5% | NCI-H226 lung 62% | NCI-H322M lung 78.1% | HOP-62 NSCLC 37.6% | NCI-H460 lung 12% | HOP-92 NSCLC 45.4% | NCI-H522 lung 49% | 786-0 renal 14.9% | COLO 205 colon 47%
active: A549/ATCC NSCLC 3.43%

C/C=C/c1cc2c(c(=O)o1)C(=O)[C@@H](O)[C@H](C)O2
inactive: NCI-H23 lung 77.9% | NCI-H226 lung 79.6% | NCI-H322M lung 94.6% | HOP-62 NSCLC 101% | NCI-H460 lung 81.6% | A549/ATCC NSCLC 97.2% | 786-0 renal 78.4% | COLO 205 colon 35.6%
active: NCI-H522 lung -69%

O=C1CSC(=S)N1Cc1cccnc1
inactive: NCI-H23 lung 101% | NCI-H226 lung 109% | NCI-H322M lung 85.7% | HOP-62 NSCLC 78.4% | NCI-H460 lung 106% | NCI-H522 lung 36.8% | A549/ATCC NSCLC 95.4% | 786-0 renal 44.6% | COLO 205 colon 53.6%

O=C(C[P+](c1ccccc1)(c1ccccc1)c1ccccc1)c1ccccc1
inactive: NCI-H23 lung 91.9% | NCI-H226 lung 99.4% | NCI-H322M lung 92.2% | HOP-62 NSCLC 94.7% | NCI-H460 lung 97.7% | NCI-H522 lung 61.4% | A549/ATCC NSCLC 90.1% | 786-0 renal 99.6% | COLO 205 colon 89.6%

CCC(C)C(N)C(=O)NC(CC(N)=O)C(=O)NC(CC(C)C)C(=O)NC(CCCCN)C(=O)NC(C)C(=O)NC(CC(C)C)C(=O)NC(C)C(=O)NC(C)C(=O)NC(CC(C)C)C(=O)NC(C)C(=O)NC(CCCCN)C(=O)NC(CCCCN)C(=O)NC(C(=O)NC(CC(C)C)C(N)=O)C(C)CC (configuration not stated)
inactive: NCI-H23 lung 82.1% | NCI-H226 lung 113% | NCI-H322M lung 100% | HOP-62 NSCLC 74.9% | NCI-H460 lung 79.3% | NCI-H522 lung 85.2% | A549/ATCC NSCLC 90.3% | 786-0 renal 68.1% | COLO 205 colon 90%

CC(=O)c1c(O)c(C)c(O)c2c1OC1=CC(=O)C(C(C)=O)C(=O)C12C (configuration not stated)
inactive: NCI-H23 lung 79.1% | NCI-H226 lung 88.6% | NCI-H322M lung 60.3% | HOP-62 NSCLC 74.3% | NCI-H460 lung 89.1% | NCI-H522 lung 71.7% | A549/ATCC NSCLC 96% | 786-0 renal 69.9%

Cc1ccc(/C=C2\CNC/C(=C\c3ccc(C)cc3)C2=O)cc1
inactive: NCI-H322M lung 22.9%
active: NCI-H23 lung 2.76% | NCI-H226 lung -63.2% | HOP-62 NSCLC 4.5% | NCI-H460 lung -47.1% | NCI-H522 lung -54% | A549/ATCC NSCLC -53.7% | 786-0 renal -71.5% | COLO 205 colon -70.5%

Cc1c(O)ccc(SC#N)c1C
inactive: NCI-H23 lung 98% | NCI-H226 lung 109% | NCI-H322M lung 117% | HOP-62 NSCLC 100% | NCI-H460 lung 99.5% | HOP-92 NSCLC 92.2% | A549/ATCC NSCLC 108% | COLO 205 colon 96.9%

Oc1ccc(Cl)cc1C(c1cc(Cl)ccc1O)C(Cl)(Cl)Cl
inactive: NCI-H226 lung 22.5% | NCI-H322M lung 27.7% | HOP-62 NSCLC 14.1% | A549/ATCC NSCLC 28.7% | 786-0 renal 15.2% | COLO 205 colon 49.4%
active: NCI-H23 lung -25.2% | NCI-H460 lung -12% | HOP-92 NSCLC -25.3%

CCN(CC)c1ccc(/C=C\C(=O)c2ccc(NC(C)=O)cc2)cc1
inactive: NCI-H23 lung 75.2% | NCI-H226 lung 99.6% | NCI-H322M lung 111% | HOP-62 NSCLC 56.2% | NCI-H460 lung 82.2% | HOP-92 NSCLC 70.9% | A549/ATCC NSCLC 56.8% | COLO 205 colon 49.4%
